Bioassay records as filed in PubChem.
TRHR agonist: agonists of human TRH receptor. TRHR cells, calcium flux fluo-8, FDSS agonist mode. activation, % at 2 µM. 360,000 tested, 0.18% active. P34981
Target sequence (P34981 whole entry, looked up): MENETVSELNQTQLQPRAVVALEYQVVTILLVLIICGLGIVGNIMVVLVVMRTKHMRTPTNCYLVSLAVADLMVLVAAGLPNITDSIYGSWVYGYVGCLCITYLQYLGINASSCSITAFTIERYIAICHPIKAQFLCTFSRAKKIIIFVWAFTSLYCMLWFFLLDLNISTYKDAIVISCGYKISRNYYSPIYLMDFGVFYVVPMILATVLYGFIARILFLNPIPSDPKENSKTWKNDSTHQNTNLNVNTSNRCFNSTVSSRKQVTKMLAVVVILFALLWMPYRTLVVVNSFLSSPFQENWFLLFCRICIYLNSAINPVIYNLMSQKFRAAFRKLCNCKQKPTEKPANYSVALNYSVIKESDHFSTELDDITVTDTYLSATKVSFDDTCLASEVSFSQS
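Steps: seed TRHR cells overnight; add fluo-8 no-wash Ca dye, RT 30 min–1.5 h; record 10 s baseline; pin-transfer compounds; monitor fluorescence 1 cycle/s for the agonist window. Calcium increases flag candidate agonists.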
D1 potentiator: enhances dopamine response at the human D1 receptor; P21728; HEK293 TREx D1 cells, calcium flux, dopamine EC20 potentiation; potentiation, % at 10 µM; 360,000 tested, 0.036% active; in the data active means potentiation above about 30%
GRP78 ERSR act: induces the endoplasmic reticulum stress response in human glioma cells | U87-MG GRP78 promoter luciferase reporter, 16 h | Potency, µM, most hits filed as activators | 420,000 tested, 0.02% active | AID 602332; active means well fitted activation curve with a large enough effect; further: series mostly up to about 76 µM; nearly all actives have a fitted effect of over 35% in size
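ERSR induction read as luciferase luminescence (Bright-Glo, 10 min at room temperature) in stably transfected human U87-MG glioma cells exposed to compounds for 16 h, using GRP78 as sensor.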
D1 agonist: agonists of human D1 dopamine receptor; P21728; HEK293 T-REx D1 cells, calcium flux, agonist mode; activation, % at 2 µM; 360,000 tested, 1% active
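Agonism was scored from calcium flux recorded over 180 s (1 read/s) after pintool compound addition, following a 10-cycle baseline. Cells were inducible force-coupled HEK293 TREx D1, plated overnight at 30 C and loaded with no-wash calcium dye.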
D1 antagonist: human D1 dopamine receptor antagonism. HEK293 TREx D1 cells, calcium flux, dopamine EC80; active compounds read low. activity change, negative = inhibition, % at 10 µM. 360,000 tested, 3.2% active. AID 504652; in the data active means activity change below about -30%
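Tetracycline-induced HEK293 Trex D1 cells, force-coupled to calcium, dye-loaded; compounds added and read 180 s, then EC80 dopamine added and calcium flux tracked kinetically another 180 s.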
TRHR PAM: allosterically enhances the human TRH receptor. TRHR cells, fluo-8 calcium fluorescence, EC20 TRH enhancement. enhancement, % at 2 µM. 360,000 tested, 0.66% active; in the data active means enhancement above about 30%
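TRHR-expressing cells loaded with fluo-8 calcium dye were read kinetically (ex 480/em 530) during compound addition, then stimulated with an EC20 of TRH (10 nM final). Enhancement of the Gq-mediated intracellular calcium response was scored.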
Hits are given with their value; . = inactive; ? = inconclusive; / = no result given; ! = repeats disagree. Rows were chosen to be rich in hits. Some 4% of all compounds tested hit in one or more screens of this group. Unless noted, no stated cut-off is given here; in the data, active means activation above about 30%; inactive means the rest.

SMILES	TRHR agonist	D1 potentiator	GRP78 ERSR act	D1 agonist	D1 antagonist	TRHR PAM
CCOC(=O)COc1ccc(/C=C2/C(=O)NN(c3ccc(F)cc3)C2=O)cc1OC	.	.	.	.	.	38.1
CCOc1ccc(NC(=S)N2CCC(NC(=O)c3ccco3)CC2)cc1	.	.	.	.	.	.
COc1ccc(CCNC(=O)C2CCN(Cc3nc(-c4ccc(OC)c(OC)c4)oc3C)CC2)cc1OC	.	.	.	.	.	.
CC(C)CCNC(=O)C1CCN(C(=O)N2CCOc3ccc(Cl)cc32)CC1	.	.	.	.	.	.
CCOC(=O)c1ccccc1NC(=O)c1c(-c2ccccc2)noc1C	.	.	.	32	.	.
Cc1c(C(=O)NCc2ccc3c(c2)OCO3)cnn1-c1ncc2c(n1)-c1ccccc1CC2	/	/	.	/	/	/
Cc1noc(C)c1CSc1ccc(Br)cc1	.	.	.	.	-33	.
Cc1ccccc1C(=O)Nc1ccc(C(=O)N2CCCC(O)c3cc(Cl)ccc32)c(C)c1 (configuration not stated)	/	/	.	/	/	/
CN(C)c1ccc(CNC(=O)c2cc(S(=O)(=O)N3CCCC3)cn2C)cc1	.	.	.	.	.	.
COc1ccc(-c2nc3ccc(C4=C(C)CC(=O)NN4)cc3[nH]2)cc1	/	/	.	/	/	/
Cc1ccc(N2C(=O)Nc3ccccc3C2(O)C(=O)N2CCN(c3ccccn3)CC2)cc1C (configuration not stated)	.	.	.	.	.	.
O=S(=O)(c1ccc(Cl)cc1)c1nc(-c2ccccc2F)oc1NCCCN1CCOCC1	.	.	.	.	.	.
CCn1nc(C)c(Br)c1-c1nc(-c2cccc(C)c2)no1	.	.	.	.	.	.
CC(C)(C)CN1CCNC[C@H]1Cc1cccc2ccccc12	.	.	.	.	.	.
N#Cc1c(C(F)(F)F)cc(-c2ccco2)nc1SCc1ccncc1	.	.	.	37	.	.
COc1ccc(C(=O)Oc2ccc(C3NC(=O)c4c(sc5c4CCN(C)C5)N3)cc2OC)cc1 (configuration not stated)	50	.	.	.	.	.
COc1ccc(CNC(=O)CN2C(=O)NC3(CCCCCC3)C2=O)cc1OC	.	.	.	.	.	.
O=C(NCC1OCCc2ccccc21)c1ccc(NC(=O)c2ccccc2Cl)cc1 (configuration not stated)	.	.	.	.	-37	.
Cc1ccsc1/C=N\NC(=O)c1cc(C(C)(C)C)[nH]n1	.	.	.	.	-39	.
Cc1ccc(CNC(=O)C(=O)NCC2OCCN2S(=O)(=O)c2ccc(Br)cc2)cc1 (configuration not stated)	.	.	.	.	.	31
Cc1ccc(-c2csc(-c3c(N)c(C(=O)c4ccc5c(c4)OCO5)n4ccccc34)n2)cc1	.	.	/	.	.	.
Cc1nn(-c2ccccc2)c(C)c1/C=C/C(=O)OCC(=O)N(C)C1CCS(=O)(=O)C1 (configuration not stated)	.	.	.	.	-84	.
N#CNC(=Nc1cccc(F)c1)SCc1ccccc1F	.	.	.	.	-40	.
CNC(=S)N(CCc1c(C)[nH]c2ccc(Cl)cc12)Cc1cccnc1	.	.	.	31	.	.
CO[C@@H]1[C@@H]([C@H](C)[C@@H]2O[C@@]3(CC[C@@](C)([C@H]4CC[C@@](C)([C@H]5O[C@H]([C@H]6O[C@](C)(O)[C@H](C)C[C@@H]6C)C[C@H]5O[C@H]5C[C@@H](OC)[C@H](OC)[C@@H](C)O5)O4)O3)C[C@@H](O)[C@@H]2C)O[C@@](O)(CC(=O)O)[C@H](C)[C@H]1OC	/	/	.	/	/	/
SMILES	TRHR agonist	D1 potentiator	GRP78 ERSR act	D1 agonist	D1 antagonist	TRHR PAM
O=C(/C=C/c1ccc(Cl)cc1Cl)NC(=S)Nc1ccc(CN2CCOCC2)cc1	.	.	.	.	.	.
CN(C)CCNC(=O)C(=O)NCC1OCCN1S(=O)(=O)c1ccc([N+](=O)[O-])cc1 (configuration not stated)	.	.	.	.	.	.
CCOC(=O)c1nnn(CC(=O)NC(=O)Nc2ccc(F)cc2)c1C(=O)OCC	.	.	.	42!	.	.
COc1ccc(OCCOc2ccc(S(=O)(=O)N3CCCC3)cc2[N+](=O)[O-])cc1	.	.	.	.	.	.
CC1CCN(S(=O)(=O)c2ccc(NC(=O)CN3CCCC3)cc2)CC1	.	.	.	36	.	.
COC(=O)CSc1nc(NCc2ccccc2)nc(N(C)C)n1	.	.	.	.	-40	.
O=C(COc1ccccc1C(=O)Nc1ccccc1)Nc1cccc([N+](=O)[O-])c1	/	/	.	/	/	/
COc1ccc(C(=O)Oc2cccnc2)cc1	.	.	.	.	-32	.
Nc1c(C(=O)c2ccc(F)cc2)sc(Nc2ccccc2F)c1S(=O)(=O)c1ccc(Br)cc1	.	.	?	83	.	.
COc1ccc(C(=O)Nc2cnc3ccccn3c2=O)cc1	.	.	.	.	-77.3!	.
Brc1cccc[n+]1CCCC[n+]1ccccc1Br	/	/	.	/	/	/
COc1ccc(NC(=O)NCCN2CCN(c3cc(OC)ccc3OC)CC2)cc1	.	.	.	.	.	.
CC(=O)Nc1ccc(Nc2c3c4c(cccc4n(C)c2=O)C(=O)c2ccccc2-3)cc1	.	.	.	.	.	.
CCOC(=O)c1sc(NC(=O)Nc2ccccc2)cc1C	.	.	.	.	-41.7	.
O=C(COCc1cc(-c2ccc3c(c2)OCO3)on1)Nc1cc(C(F)(F)F)ccc1Cl	.	.	.	33	.	.
CCOC(=O)c1c(NC(=O)CN2C(=O)NC(C)(c3ccc(OC(F)F)cc3)C2=O)sc(C)c1C (configuration not stated)	.	.	.	31	.	.
COc1ccc(S(=O)(=O)N2CCOCC2)cc1NC(=O)C1CCCCN1S(=O)(=O)c1ccccc1 (configuration not stated)	/	/	.	/	/	/
N#Cc1ccc(Nc2ccccc2)c(N)c1	.	.	.	.	.	.
Cc1cnc(-n2ncc(C(=O)N(C)CC3COCCO3)c2C2CC2)nc1-c1cccs1 (configuration not stated)	/	/	.	/	/	/
Cc1c(Cn2cnc3c(cnn3C(C)(C)C)c2=O)cccc1C(F)(F)F	/	/	.	/	/	/
Cc1ccccc1-c1noc(CSc2nnc(-c3ccncc3)n2-c2ccc(F)cc2)n1	.	.	.	.	.	.
CCCCN(CC)S(=O)(=O)c1ccc2c(c1)n(C)c(=O)c(=O)n2C	.	.	.	.	.	.
Cc1ccc(CNC(=O)c2cnc(N3CCCC3)nc2C)cc1	.	.	/	.	.	.
CC/C(=N/Nc1cccc(Cl)c1)c1cnnc(SC)n1	.	.	.	.	-37	.
CS(=O)(=O)C1=NSC2=NC(=O)/C(=C\c3ccc(OC(=O)c4ccco4)cc3)C(=N)N21	.	.	/	.	-30.5	.
CC1(c2ccc(OC(F)F)cc2)NC(=O)N(CC(=O)Nc2cccc(F)c2)C1=O (configuration not stated)	.	.	?	60	-61	.
